Where “and” joins values, the source holds several entries; their conditions need not be identical. Identical values can stand only once. About 2,000 (36%) of roughly 5,500 compounds were called active. About 18% were inconclusive and are not listed. Cut-off read from the data, not from the text of the source: active = normalized growth mostly below about 0.91 (no sharp cut-off); inconclusive = no clear call, values can overlap the other calls; inactive = mostly above about 0.92. The list shows a part of the results.
Experiment: chemical genetic growth profiling, strain panel (AID 1159580);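 note: tested at 20 µM; growth read once vehicle control cultures reached saturation at 30 °C; 1 = growth at the plate median or of vehicle wells; lower values mean less growth of the strain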
Settings: S. cerevisiae deletion strains, growth OD

Measured: normalized growth

c1cc2c(cc1[C@H]1OC[C@H]3[C@@H]1CO[C@H]3c1ccc3c(c1)OCO3)OCO2
0.714 (active) and 0.956 (inactive): locus YJL095W, strain BCK1, stronger effect = lower value
inactive: locus YAL013W, strain DEP1, stronger effect = lower value 0.93 | locus YAL021C, strain ccr4, stronger effect = lower value 0.936 | locus YBR021W, strain FUR4, stronger effect = lower value 0.961 | locus YBR171W, strain sec66, stronger effect = lower value 0.897 | locus YBR229C, strain ROT2, stronger effect = lower value 0.941 | locus YBR231C, strain swc5, stronger effect = lower value 0.922 | locus YBR279W, strain paf1, stronger effect = lower value 0.936 | locus YCL029C, strain bik1, stronger effect = lower value 0.933 | locus YCL061C, strain MRC1, stronger effect = lower value 0.93 | locus YDL005C, strain med2, stronger effect = lower value 0.915 | locus YDL035C, strain GPR1, stronger effect = lower value 0.906 | locus YDL074C, strain BRE1, stronger effect = lower value 0.874 | locus YDL101C, strain DUN1, stronger effect = lower value 0.927 | locus YDL185W, strain tfp1, stronger effect = lower value 0.93 | locus YDR069C, strain doa4, stronger effect = lower value 0.956 | locus YDR162C, strain NBP2, stronger effect = lower value 0.894 | locus YDR195W, strain ref2 1.06 | locus YDR335W, strain msn5, stronger effect = lower value 0.934 | locus YEL037C, strain rad23, stronger effect = lower value 0.926 | locus YER110C, stronger effect = lower value 0.942 | locus YER111C, strain swi4, stronger effect = lower value 0.919 | locus YFR010W, strain ubp6, stronger effect = lower value 0.938 | locus YGL078C, strain dbp3, stronger effect = lower value 0.958 | locus YGL173C, strain kem1, stronger effect = lower value 0.904 | locus YGL227W, strain vid30, stronger effect = lower value 0.926 | locus YGL240W, strain doc1, stronger effect = lower value 0.89 | locus YGL248W, strain PDE1, stronger effect = lower value 0.901 | locus YGR078C, strain PAC10, stronger effect = lower value 0.856 | locus YGR135W, strain pre9, stronger effect = lower value 0.906 | locus YGR252W, strain gcn5, stronger effect = lower value 0.897 | locus YHR013C, strain ard1, stronger effect = lower value 0.871 | locus YHR079C, strain IRE1, stronger effect = lower value 0.895 | locus YIL073C, strain SPO22, stronger effect = lower value 0.783 | locus YJL134W, strain LCB3, stronger effect = lower value 0.974 | locus YJL154C, strain vps35, stronger effect = lower value 0.936 | locus YJL187C, strain SWE1 (second series), stronger effect = lower value 0.925 | locus YJL187C, strain SWE1, stronger effect = lower value 0.932 | locus YJR043C, strain POL32, stronger effect = lower value 0.959 | locus YJR066W, strain TOR1, stronger effect = lower value 0.888
active: locus YAL026C, strain drs2, stronger effect = lower value 0.803 | locus YAL030W, strain snc1, stronger effect = lower value 0.908 | locus YBL061C, strain skt5, stronger effect = lower value 0.918 | locus YBR009C, strain hhf1, stronger effect = lower value 0.904 | locus YBR023C, strain chs3, stronger effect = lower value 0.906 | locus YCL011C, strain gbp2, stronger effect = lower value 0.881 | locus YCL016C, strain dcc1, stronger effect = lower value 0.911 | locus YCL069W, strain vba3, stronger effect = lower value 0.919 | locus YCR088W, strain abp1, stronger effect = lower value 0.911 | locus YDL040C, strain nat1, stronger effect = lower value 0.92 | locus YDL134C, strain PPH21, stronger effect = lower value 0.881 | locus YDL192W, strain arf1, stronger effect = lower value 0.877 | locus YDR001C, strain nth1, stronger effect = lower value 0.889 | locus YDR101C, strain arx1, stronger effect = lower value 0.895 | locus YDR137W, strain rgp1, stronger effect = lower value 0.492 | locus YDR159W, strain sac3, stronger effect = lower value 0.856 | locus YDR297W, strain sur2, stronger effect = lower value 0.905 | locus YDR318W, strain mcm21, stronger effect = lower value 0.867 | locus YDR334W, strain swr1, stronger effect = lower value 0.861 | locus YDR388W, stronger effect = lower value 0.923 | locus YDR392W, strain spt3, stronger effect = lower value 0.371 | locus YDR502C, strain sam2, stronger effect = lower value 0.869 | locus YEL003W, strain gim4, stronger effect = lower value 0.911 | locus YEL061C, strain CIN8 (second series), stronger effect = lower value 0.859 | locus YEL061C, strain CIN8, stronger effect = lower value 0.724 | locus YER015W, strain faa2, stronger effect = lower value 0.925 | locus YER016W, strain bim1, stronger effect = lower value 0.908 | locus YER155C, strain BEM2 (second series), stronger effect = lower value 0.783 | locus YER155C, strain BEM2, stronger effect = lower value 0.862 | locus YER167W, strain BCK2, stronger effect = lower value 0.813 | locus YGL086W, strain mad1, stronger effect = lower value 0.845 | locus YGL167C, strain pmr1, stronger effect = lower value 0.862 | locus YGL253W, strain hxk2, stronger effect = lower value 0.845 | locus YHR027C, strain rpn1, stronger effect = lower value 0.913 | locus YHR079C, strain IRE1 (second series), stronger effect = lower value 0.902 | locus YHR094C, strain hxt1, stronger effect = lower value 0.922 | locus YHR129C, strain ARP1, stronger effect = lower value 0.911 | locus YHR142W, strain chs7, stronger effect = lower value 0.803 | locus YHR200W, strain rpn10, stronger effect = lower value 0.884 | locus YIL066C, strain RNR3, stronger effect = lower value 0.828 | locus YIL125W, strain kgd1, stronger effect = lower value 0.889 | locus YIR030C, strain dcg1, stronger effect = lower value 0.901 | locus YJL092W, strain hpr5, stronger effect = lower value 0.914 | locus YJL095W, strain BCK1 (second series), stronger effect = lower value 0.904 | locus YJL115W, strain asf1, stronger effect = lower value 0.904 | locus YJL129C, strain trk1, stronger effect = lower value 0.722 | locus YJL164C, strain tpk1, stronger effect = lower value 0.896 | locus YJL166W, strain qcr8, stronger effect = lower value 0.88 | locus YJL168C, strain set2, stronger effect = lower value 0.927
0.87 (active) and 0.888 (inactive): locus YHR030C, strain SLT2, stronger effect = lower value

From PubChem BioAssay AID1159580 (chemical genetic matrix, 2015)
